Test [1] in a line: Human pregnane X receptor (PXR) small molecule agonists, qHTS cell viability counter screen (AID 1346977). Note: nearly all actives have a fitted effect of over 50% in size. The procedure, abridged: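 PXR-Luc HepG2 cells (2,000/well, 5% charcoal-stripped FBS) preincubated 5 hr, then exposed to compounds 24 hr at 37 C. Viability read in the same wells by CellTiter-Fluor fluorescence, reagent added at 23 hr, 1 hr incubation.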
Test [2] can be described thus: Caspase-3/7 induction in HepG2 cells by small molecules, qHTS assay (AID 1346978). Note: nearly all actives have a fitted effect of over 15% in size. The procedure, abridged: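 Wild-type HepG2 cells (2,000/well) were settled 5 h at 37 C, 5% CO2, then exposed to compounds in DMSO for 17 h. Caspase-3/7 activity was read by luminescence 30 min after adding Caspase-Glo 3/7 reagent at room temperature.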
Test [3] in a line: Caspase-3/7 induction in CHO-K1 cells by small molecules, qHTS cell viability counter screen (AID 1346979). Note: nearly all actives have a fitted effect of over 35% in size. Note: potency is the fitted concentration of half-maximal effect. The procedure, abridged: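 Wild-type CHO-K1 cells (1,500/well) treated with compound after 5 h plating; after 16 h at 37C, viability read as CellTiter-Fluor fluorescence following 1 h reagent incubation, in the same wells as the caspase read.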
Test [4] is described as follows: Caspase-3/7 induction in CHO-K1 cells by small molecules, qHTS assay (AID 1346980). Note: nearly all actives have a fitted effect of over 15% in size. The procedure, abridged:
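Wild-type cells were seeded at 1,500 per well and settled 5 hr at 37 C, 5% CO2, then exposed to DMSO-dissolved compounds for 17 hr. Caspase-Glo 3/7 reagent was added, and luminescence was read after 30min at room temperature.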

A short description of test [5]: Caspase-3/7 induction in HepG2 cells by small molecules, qHTS cell viability counter screen (AID 1346981). Note: series mostly up to about 92 µM; nearly all actives have a fitted effect of over 30% in size. The procedure, abridged:
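Treatment of HepG2 cells with DMSO-delivered compounds ran 16 hr at 37 C following a 5-hr pre-incubation of 2,000 cells/well. CellTiter-Fluor fluorescence, read after 1 hr, served as the viability measure in a qHTS format.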

Test [6] addresses Nuclear receptor subfamily 1 group I member 2 (Homo sapiens) (UniProt O75469). The test can be described thus: Human pregnane X receptor (PXR) small molecule agonists, qHTS assay (AID 1346982). Note: nearly all actives have a fitted effect of over 35% in size. Note: potency is the fitted concentration of half-maximal effect. The procedure, abridged:
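Stable HepG2 line reporting PXR-mediated CYP3A4 expression via luciferase. Treatment: 24 hr with compounds in DMSO at 37 C. Detection: ONE-Glo luminescence.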

For test [7], the target named is Acetylcholinesterase (Homo sapiens) (UniProt P22303). The test can be described thus: Acetylcholinesterase (AChE) small molecule antagonists: enzyme-based qHTS assay (AID 1347397; calls by dose curve; note: nearly all actives have a fitted effect of over 55% in size). Conditions: Potency: AChE enzyme activity inhibition. The procedure, abridged: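 Tox21 library chemicals are tested in qHTS format against recombinant human AChE. The enzyme, dispensed at 50 mU/mL, sits with compound for 30 min at room temperature. A DTNB–acetylthiocholine cocktail follows, and colour is read after 10 min.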
Sequence of Acetylcholinesterase (Homo sapiens) (P22303 whole entry, looked up): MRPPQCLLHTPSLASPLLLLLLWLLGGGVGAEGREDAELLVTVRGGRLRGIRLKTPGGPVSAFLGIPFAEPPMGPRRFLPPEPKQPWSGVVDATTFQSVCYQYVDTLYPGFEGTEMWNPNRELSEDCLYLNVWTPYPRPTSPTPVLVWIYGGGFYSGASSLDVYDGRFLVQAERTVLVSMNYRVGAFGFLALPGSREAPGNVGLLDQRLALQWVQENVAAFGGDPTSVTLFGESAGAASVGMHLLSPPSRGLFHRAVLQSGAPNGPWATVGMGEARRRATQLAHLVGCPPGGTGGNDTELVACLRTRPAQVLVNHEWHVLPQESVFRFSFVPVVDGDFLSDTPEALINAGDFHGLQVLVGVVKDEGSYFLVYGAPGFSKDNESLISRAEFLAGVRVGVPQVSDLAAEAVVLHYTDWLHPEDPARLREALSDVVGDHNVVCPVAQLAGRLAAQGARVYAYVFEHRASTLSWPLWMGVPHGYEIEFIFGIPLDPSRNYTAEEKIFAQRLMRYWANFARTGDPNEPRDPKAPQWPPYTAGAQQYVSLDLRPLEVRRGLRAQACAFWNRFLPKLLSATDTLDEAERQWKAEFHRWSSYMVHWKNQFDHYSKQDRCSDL

Test [8] has the same target. The experiment in a line: Acetylcholinesterase (AChE) small molecule antagonists: fluorescence cell-based qHTS assay (AID 1347398; calls by dose curve; note: nearly all actives have a fitted effect of over 50% in size). Conditions: Potency: AChE activity. The procedure, abridged: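 Cellular AChE inhibition: SH-SY5Y cells treated with test chemical for 30 min at 37 C, then acetylthiocholine hydrolysis followed over 40 min at room temperature via thiocholine-reactive Thiolite Green fluorescence (490/520 nm).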

Test [9] has the same target. The experiment in a line: Acetylcholinesterase (AChE) small molecule antagonists: enzyme-based qHTS assay with human liver microsomes (AID 1347399; calls by dose curve; note: nearly all actives have a fitted effect of over 60% in size). Conditions: Potency: qHTS inhibition. The procedure, abridged: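 Recombinant human AChE (50 mU/mL in the enzyme mix) and human liver microsomes (0.25 mg/mL final) were preincubated with compound and NADPH (0.25 mg/mL final) for 30 min at 37 C. Acetylthiocholine/DTNB was then added; thiocholine was read colorimetrically after 10 min at room temperature.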

In test [10] the target is Cytochrome P450 2D6 (Homo sapiens) (UniProt P10635). The test can be described thus: Cytochrome P450 Family 2 Subfamily D Member 6 (CYP2D6) small molecule antagonists: luciferase reporter qHTS assay (AID 1671196). Note: nearly all actives have a fitted effect of over 50% in size. Note: potency is the fitted concentration of half-maximal effect. The procedure, abridged: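 Chemicals tested for interference with CYP2D6 activity; proluciferin substrate, NADPH regeneration, 1 h at room temperature, luminescent detection.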
Sequence of Cytochrome P450 2D6 (Homo sapiens) (P10635 whole entry, looked up): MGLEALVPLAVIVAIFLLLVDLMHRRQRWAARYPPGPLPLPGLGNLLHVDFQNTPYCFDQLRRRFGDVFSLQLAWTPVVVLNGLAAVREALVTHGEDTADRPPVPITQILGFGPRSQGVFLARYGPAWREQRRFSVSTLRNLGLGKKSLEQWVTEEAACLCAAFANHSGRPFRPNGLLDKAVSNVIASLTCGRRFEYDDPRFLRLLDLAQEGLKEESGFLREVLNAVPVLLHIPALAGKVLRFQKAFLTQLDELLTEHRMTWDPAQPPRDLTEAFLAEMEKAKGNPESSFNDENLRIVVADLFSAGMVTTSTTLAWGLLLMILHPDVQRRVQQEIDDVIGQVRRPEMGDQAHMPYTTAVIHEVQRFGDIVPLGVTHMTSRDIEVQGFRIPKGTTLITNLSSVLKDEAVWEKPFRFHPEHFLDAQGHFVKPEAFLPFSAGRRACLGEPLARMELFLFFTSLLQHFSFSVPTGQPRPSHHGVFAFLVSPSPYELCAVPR

The target in test [11] is Cytochrome P450 2C19 (Homo sapiens) (UniProt P33261). The experiment in a line: Cytochrome P450 Family 2 Subfamily C Member 19 (CYP2C19) small molecule antagonists: luciferase reporter qHTS assay (AID 1671197). Note: nearly all actives have a fitted effect of over 65% in size. Note: potency is the fitted concentration of half-maximal effect. The procedure, abridged:
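Enzyme-substrate mix with proluciferin substrate (P450-Glo CYP2C19 system) preincubated with compounds 10 min at room temperature; NADPH regeneration solution added, 37C for 1 h; detection reagent stops reaction, luminescence read after 20 min. Ketoconazole positive control.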

For test [12], the target named is Cytochrome P450 2C9 (Homo sapiens) (UniProt P11712). The experiment in a line: Cytochrome P450 Family 2 Subfamily C Member 9 (CYP2C9) small molecule antagonists: luciferase reporter qHTS assay (AID 1671198). Note: nearly all actives have a fitted effect of over 50% in size. Note: potency is the fitted concentration of half-maximal effect. The procedure, abridged:
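CYP2C9 activity was measured with a P450-Glo proluciferin substrate. Enzyme–substrate mix was held with compound for 10 min at room temperature, then NADPH regeneration solution was added for 1 h at 37C. Luciferin product was read as luminescence.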

The target in test [13] is Cytochrome P450 1A2 (Homo sapiens) (UniProt P05177). The experiment in a line: Cytochrome P450 Family 1 Subfamily A Member 2 (CYP1A2) small molecule antagonists: luciferase reporter qHTS assay (AID 1671199). Note: nearly all actives have a fitted effect of over 50% in size. Note: potency is the fitted concentration of half-maximal effect. The procedure, abridged: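 Read-out is luminescence from luciferin detection reagent (20 min) proportional to CYP1A2 activity; compounds in DMSO preincubated 10 min with enzyme and proluciferin substrate, then NADPH regeneration solution, 1 h, room temperature.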
Sequence of Cytochrome P450 1A2 (Homo sapiens) (P05177 whole entry, looked up): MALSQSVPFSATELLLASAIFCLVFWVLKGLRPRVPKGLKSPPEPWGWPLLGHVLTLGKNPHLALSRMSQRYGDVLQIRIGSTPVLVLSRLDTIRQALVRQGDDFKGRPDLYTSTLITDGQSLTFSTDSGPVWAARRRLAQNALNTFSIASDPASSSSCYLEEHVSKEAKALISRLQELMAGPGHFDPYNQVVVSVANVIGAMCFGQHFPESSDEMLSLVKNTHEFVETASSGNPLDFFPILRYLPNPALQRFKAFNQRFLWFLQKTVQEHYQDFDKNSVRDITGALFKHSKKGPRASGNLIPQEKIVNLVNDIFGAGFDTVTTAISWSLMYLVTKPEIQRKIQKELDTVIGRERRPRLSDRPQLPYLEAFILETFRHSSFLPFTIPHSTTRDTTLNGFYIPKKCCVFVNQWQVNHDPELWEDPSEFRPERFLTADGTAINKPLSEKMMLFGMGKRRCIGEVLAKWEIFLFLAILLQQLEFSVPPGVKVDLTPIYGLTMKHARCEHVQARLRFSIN

The target in test [14] is Voltage-gated inwardly rectifying potassium channel KCNH2 (Homo sapiens) (UniProt Q12809). The experiment in a line: Human Ether-a-go-go-Related Gene (hERG) channel small molecule antagonists: fluorescence cell-based qHTS assay (AID 1671200). The procedure, abridged:
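hERG-U2OS cells plated overnight at 37 C, loaded with FluxOR II dye 1 h at RT in dark; after 10 min, thallium stimulus added. Fluorescence (480/540 nm) read kinetically for 2 min at 1 s intervals.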

Test [15] concerns the target Cytochrome P450 3A4 (Homo sapiens) (UniProt P08684). The test can be described thus: Cytochrome P450 Family 3 Subfamily A Member 4 (CYP3A4) small molecule antagonists: luciferase reporter qHTS assay (AID 1671201). Note: nearly all actives have a fitted effect of over 50% in size. Note: potency is the fitted concentration of half-maximal effect. The procedure, abridged: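 P450-Glo CYP3A4 luminescent assay: compounds preincubated 10 min at room temperature with enzyme and proluciferin substrate, NADPH regeneration added, 1 h room-temperature reaction, stopped with luciferin detection reagent; luminescence read after 20 min. Ketoconazole positive control.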

Test [16] concerns the target Thyrotropin-releasing hormone receptor (Homo sapiens) (UniProt P34981). The test can be described thus: qHTS assay to identify small molecule agonists of the thyrotropin-releasing hormone receptor (TRHR) signaling pathway (AID 1346891; calls by dose curve; note: series mostly up to about 58 µM). The procedure, abridged:
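HEK293 cells expressing TRHR plated 18 h at 37 C/5% CO2, calcium dye-loaded 2 h at 37 C, then compound added (agonist mode); kinetic calcium fluorescence read 3 min at 1 s intervals; 15 concentrations in triplicate.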

The target in test [17] is Acetylcholinesterase (Homo sapiens) (UniProt P22303). The experiment in a line: Acetylcholinesterase (AChE) small molecule antagonists: colormetric cell-based qHTS assay (AID 1347395; calls by dose curve; note: nearly all actives have a fitted effect of over 30% in size). The procedure, abridged: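 SH-SY5Y cells attached overnight, exposed to compound 30 min at 37 C, then given DTNB/acetylthiocholine; after 90 min at 37 C, colorimetric thiocholine read gives cellular AChE activity.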

Test [18] has as its target Nuclear receptor subfamily 1 group I member 2 (Rattus norvegicus) (UniProt Q9R1A7). The experiment in a line: Rat pregnane X receptor (rPXR) activation by small molecules, qHTS assay (AID 1346983). Note: nearly all actives have a fitted effect of over 20% in size. The conditions noted are these: rPXR luciferase reporter cells, One-Glo luminescence, 24 h; max activation: stronger effect = higher value. The procedure, abridged:
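Cell-based rPXR luciferase reporter assay, 2,000 cells per well, rested 5hr at 37 C before compound addition in DMSO, then 24 hr at 37 C. One-Glo reagent was added and luminescence read after 30 min at room temperature.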

Test [19] has as its target Nuclear receptor subfamily 1 group I member 2 (Homo sapiens) (UniProt O75469). The experiment in a line: CYP3A4 induction through human pregnane X receptor (PXR) by small molecules, qHTS assay (AID 1346984). Note: nearly all actives have a fitted effect of over 40% in size. The procedure, abridged:
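After 24 h at 37C with compound, DPX-2 cells (HepG2, co-transfected PXR response element and CYP3A4 promoter-luciferase) got 3uM final P450-Glo Luciferin-IPA for 3 h; One-Glo luminescence followed.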

Test [20] has the same target. The test can be described thus: Human pregnane X receptor (PXR) activation by small molecules, qHTS assay (AID 1346985). Note: nearly all actives have a fitted effect of over 40% in size. The procedure, abridged: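 DPX-2 cells (HepG2 co-transfected with a PXR response element and a CYP3A4-promoter luciferase construct) were seeded at 2,000 per well, rested 5 hr at 37C, then exposed to DMSO-dissolved compounds for 24 hr. Activation was read as luciferase luminescence.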

Structures are written as SMILES. “And” between values parts separate entries of the source, which are not always exact repeats. Equal entries are not always repeated. Inconclusive results are not listed. Some structures have more than one record in an assay (separate samples or runs), and their calls can disagree. The source made the active and inactive calls. Unless noted, calls come from the whole dose curve; as a rule, active = well fitted curve in the direction sought with a large enough effect in the repeat runs; inconclusive = weak or mixed curves; inactive = no such curve, though single readings can be large; an effect the other way counts as inactive or inconclusive.
% is set by controls: 0 for no effect and ±100 for the full control effect.

Sequence of Cytochrome P450 2C9 (Homo sapiens) (P11712 whole entry, looked up): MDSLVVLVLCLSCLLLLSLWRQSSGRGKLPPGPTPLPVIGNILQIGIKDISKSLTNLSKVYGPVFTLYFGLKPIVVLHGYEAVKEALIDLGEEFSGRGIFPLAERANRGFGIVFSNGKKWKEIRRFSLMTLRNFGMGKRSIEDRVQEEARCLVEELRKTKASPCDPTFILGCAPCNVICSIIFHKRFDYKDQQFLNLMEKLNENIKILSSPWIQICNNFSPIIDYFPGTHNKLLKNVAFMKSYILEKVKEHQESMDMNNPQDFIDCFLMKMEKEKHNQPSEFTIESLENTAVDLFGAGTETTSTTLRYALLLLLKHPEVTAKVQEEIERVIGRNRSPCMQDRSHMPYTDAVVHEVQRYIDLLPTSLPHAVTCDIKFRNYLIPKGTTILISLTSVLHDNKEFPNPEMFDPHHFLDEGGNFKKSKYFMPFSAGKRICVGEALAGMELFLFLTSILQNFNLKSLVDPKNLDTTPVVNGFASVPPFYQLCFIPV
Sequence of Voltage-gated inwardly rectifying potassium channel KCNH2 (Homo sapiens) (Q12809 whole entry, looked up): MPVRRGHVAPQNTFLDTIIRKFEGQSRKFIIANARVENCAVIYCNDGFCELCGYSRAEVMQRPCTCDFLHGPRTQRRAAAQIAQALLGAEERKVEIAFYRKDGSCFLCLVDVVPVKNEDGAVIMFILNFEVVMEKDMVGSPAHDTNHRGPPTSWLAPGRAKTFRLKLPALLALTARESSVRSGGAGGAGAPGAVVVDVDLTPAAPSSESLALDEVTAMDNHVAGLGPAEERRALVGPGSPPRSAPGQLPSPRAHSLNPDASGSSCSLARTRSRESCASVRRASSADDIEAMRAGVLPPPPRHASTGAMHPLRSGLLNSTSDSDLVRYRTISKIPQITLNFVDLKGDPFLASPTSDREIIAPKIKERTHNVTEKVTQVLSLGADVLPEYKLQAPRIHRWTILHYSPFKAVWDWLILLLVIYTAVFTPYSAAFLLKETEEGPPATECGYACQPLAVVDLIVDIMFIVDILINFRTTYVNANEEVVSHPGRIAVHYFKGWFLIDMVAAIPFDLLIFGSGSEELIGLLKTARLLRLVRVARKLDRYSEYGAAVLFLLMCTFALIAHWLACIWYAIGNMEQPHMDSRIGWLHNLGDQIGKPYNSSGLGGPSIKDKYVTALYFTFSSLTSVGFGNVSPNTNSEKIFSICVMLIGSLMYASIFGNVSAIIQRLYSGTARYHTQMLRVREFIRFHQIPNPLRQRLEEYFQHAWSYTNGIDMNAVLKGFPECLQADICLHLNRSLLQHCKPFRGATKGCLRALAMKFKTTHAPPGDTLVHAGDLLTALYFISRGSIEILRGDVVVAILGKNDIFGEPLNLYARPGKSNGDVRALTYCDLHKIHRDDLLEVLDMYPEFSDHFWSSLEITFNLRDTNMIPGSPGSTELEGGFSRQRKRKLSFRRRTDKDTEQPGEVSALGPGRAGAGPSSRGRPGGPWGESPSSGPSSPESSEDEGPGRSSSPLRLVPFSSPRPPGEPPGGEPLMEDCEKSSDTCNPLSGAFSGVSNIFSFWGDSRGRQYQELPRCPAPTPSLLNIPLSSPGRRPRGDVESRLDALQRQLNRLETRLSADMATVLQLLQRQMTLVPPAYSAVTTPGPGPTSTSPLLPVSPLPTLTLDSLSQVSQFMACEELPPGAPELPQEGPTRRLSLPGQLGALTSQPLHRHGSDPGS
Sequence of Nuclear receptor subfamily 1 group I member 2 (Homo sapiens) (O75469 whole entry, looked up): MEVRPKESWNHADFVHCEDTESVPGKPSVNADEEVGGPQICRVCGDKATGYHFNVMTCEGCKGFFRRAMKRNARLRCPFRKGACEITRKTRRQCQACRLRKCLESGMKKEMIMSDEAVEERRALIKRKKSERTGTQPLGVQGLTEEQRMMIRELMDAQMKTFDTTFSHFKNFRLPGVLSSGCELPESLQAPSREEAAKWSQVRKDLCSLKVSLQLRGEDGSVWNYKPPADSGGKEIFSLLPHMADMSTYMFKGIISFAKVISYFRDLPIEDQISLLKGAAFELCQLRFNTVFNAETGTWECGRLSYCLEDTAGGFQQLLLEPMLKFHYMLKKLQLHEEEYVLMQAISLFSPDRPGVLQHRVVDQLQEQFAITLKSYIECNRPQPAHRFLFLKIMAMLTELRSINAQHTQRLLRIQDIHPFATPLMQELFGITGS
Sequence of Cytochrome P450 3A4 (Homo sapiens) (P08684 whole entry, looked up): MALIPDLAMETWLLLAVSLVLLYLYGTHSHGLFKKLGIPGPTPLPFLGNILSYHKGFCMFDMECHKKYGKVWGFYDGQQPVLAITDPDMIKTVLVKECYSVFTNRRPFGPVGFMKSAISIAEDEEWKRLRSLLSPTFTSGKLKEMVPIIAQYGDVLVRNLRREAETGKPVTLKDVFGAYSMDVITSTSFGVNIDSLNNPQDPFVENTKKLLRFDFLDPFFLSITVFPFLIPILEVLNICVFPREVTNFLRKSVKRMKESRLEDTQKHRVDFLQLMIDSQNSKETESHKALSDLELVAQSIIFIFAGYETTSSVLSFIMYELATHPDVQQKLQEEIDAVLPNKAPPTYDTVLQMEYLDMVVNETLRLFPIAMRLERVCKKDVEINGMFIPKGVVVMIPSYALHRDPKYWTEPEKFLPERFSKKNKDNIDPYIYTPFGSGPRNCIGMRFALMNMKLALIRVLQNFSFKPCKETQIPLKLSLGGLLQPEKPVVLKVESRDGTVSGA
Sequence of Cytochrome P450 2C19 (Homo sapiens) (P33261 whole entry, looked up): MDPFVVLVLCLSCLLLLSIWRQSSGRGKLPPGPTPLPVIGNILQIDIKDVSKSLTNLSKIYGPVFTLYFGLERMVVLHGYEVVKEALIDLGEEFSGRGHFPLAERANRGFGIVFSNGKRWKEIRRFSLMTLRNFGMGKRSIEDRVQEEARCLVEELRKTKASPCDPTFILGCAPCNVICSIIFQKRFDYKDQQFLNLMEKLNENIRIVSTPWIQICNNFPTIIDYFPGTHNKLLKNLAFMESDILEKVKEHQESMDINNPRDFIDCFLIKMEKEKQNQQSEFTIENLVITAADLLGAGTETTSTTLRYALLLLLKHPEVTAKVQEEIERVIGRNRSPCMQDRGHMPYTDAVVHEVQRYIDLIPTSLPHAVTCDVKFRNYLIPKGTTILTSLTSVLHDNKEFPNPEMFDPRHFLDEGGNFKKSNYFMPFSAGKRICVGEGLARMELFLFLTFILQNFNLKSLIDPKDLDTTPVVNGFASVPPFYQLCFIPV

Take `Nc1cccc(Cl)c1`: the Potency result in test [1], in test [3], in [5], in test [6], in test [7] and in [8] was “inactive” throughout. Besides, the Potency result in test [9], in test [10], in test [14] and in [15] was “inactive” throughout. Besides, the molecule was classed as inactive in test [2] and in test [4]. Moreover, the Potency in test [11] was 40.4 µM (active) and inactive; in test [12], 71.8 µM (active) and inactive; in test [13], 40.4 µM (active) and inactive.

For `O=C(O)C1C(C(=O)O)C2(Cl)C(Cl)=C(Cl)C1(Cl)C2(Cl)Cl` (centres undefined), the Potency entry in test [1], in test [3], in test [5], in [6], in test [7] and in test [8] was “inactive” each time. In addition, the Potency result in test [9], in test [10], in [11], in [12], in [13] and in test [14] was “inactive” each time. Further, the Potency result in test [15] was “inactive”. Also, the result in test [2] was inactive.

As for `O=[N+]([O-])c1ccc(Cl)cc1`, the outcome in [16] and in test [2] was inactive. The Potency result in test [1], in [5], in test [6], in [7], in test [8] and in test [9] was “inactive” in each case. The Potency result in [10], in [11], in test [12], in [13], in [14] and in test [15] was “inactive” in each case. Moreover, the Potency in test [3] is 48.2 µM (active) and inactive.

Regarding `[N-]=[N+]=CC(=O)OC[C@H](N)C(=O)O`, the Potency entry in [1], in [3], in [5], in [6], in test [17] and in test [7] was “inactive” each time. Moreover, the Potency result in test [8], in test [9], in test [11], in test [12], in test [13] and in test [14] was “inactive” throughout. Besides, the Potency entry in test [15] was “inactive”. For the same molecule, the molecule was classed as inactive in [2] and in [4]. Further, the Potency entry in test [10] was “inactive and 30.9 µM (active)”.

For the molecule `CCSC(=O)N1CCCCCC1`, the Potency result in [1], in test [3], in test [5], in test [6], in test [7] and in [8] was “inactive” in each case. Moreover, the Potency result in test [9], in test [13] and in [14] was “inactive” throughout. The call in test [2] and in test [4] was inactive. For the same molecule, the Potency in test [10] is 30.8 µM (active) and inactive; in test [11] it was 34.6 µM (active); in test [12], 38.8 µM (active) and inactive; in test [15], 30.8 µM (active) and inactive.

For `C=CCN=C=S`, the Potency entry in test [1], in test [3], in test [5], in test [19], in test [20] and in [17] was “inactive” each time. Besides, the Potency entry in test [7], in [8], in [9], in test [10], in test [12] and in test [13] was “inactive” in each case. Further, the Potency result in test [14] and in test [15] was “inactive” each time. Moreover, the molecule was called inactive in test [2] and in [4]. In addition, the Potency is 55.7 µM (active) and inactive in [6]; 40.8 µM (active) and inactive in test [11]. For the same molecule, the max activation in test [18] was 0.185% (inactive).

The record behind these values is PubChem BioAssay (Tox21).
